In PubChem BioAssay (Tox21):
The source made the active and inactive calls. A call without a number means that no potency is given here. Unless noted, calls follow the shape of the dose curve; as a rule, active = well fitted curve in the direction sought with a large enough effect in the repeat runs; inconclusive = weak or mixed curves; inactive = no such curve, though single readings can be large; an effect the other way counts as inactive or inconclusive.

Tests used:
[1] = qHTS assay to identify small molecule antagonists of the glucocorticoid receptor (GR) signaling pathway - cell viability counter screen (AID 720693); also: nearly all actives have a fitted effect of over 55% in size; also: potency is read from the fitted curve at half-maximal effect
[2] = qHTS assay for identifying genotoxic compounds that show differential cytotoxicity against isogenic chicken DT40 cell lines with known DNA damage response pathways - Rad54/Ku70 mutant cell line (AID 743015); also: nearly all actives have a fitted effect of over 60% in size; also: potency is read from the fitted curve at half-maximal effect
[3] = molecular target: Androgen receptor (Homo sapiens) (UniProt P10275); experiment: qHTS assay to identify small molecule agonists of the androgen receptor (AR) signaling pathway using the MDA cell line (AID 743040; also: nearly all actives have a fitted effect of over 20% in size)
Sequence of Androgen receptor (Homo sapiens) (P10275 whole entry, looked up): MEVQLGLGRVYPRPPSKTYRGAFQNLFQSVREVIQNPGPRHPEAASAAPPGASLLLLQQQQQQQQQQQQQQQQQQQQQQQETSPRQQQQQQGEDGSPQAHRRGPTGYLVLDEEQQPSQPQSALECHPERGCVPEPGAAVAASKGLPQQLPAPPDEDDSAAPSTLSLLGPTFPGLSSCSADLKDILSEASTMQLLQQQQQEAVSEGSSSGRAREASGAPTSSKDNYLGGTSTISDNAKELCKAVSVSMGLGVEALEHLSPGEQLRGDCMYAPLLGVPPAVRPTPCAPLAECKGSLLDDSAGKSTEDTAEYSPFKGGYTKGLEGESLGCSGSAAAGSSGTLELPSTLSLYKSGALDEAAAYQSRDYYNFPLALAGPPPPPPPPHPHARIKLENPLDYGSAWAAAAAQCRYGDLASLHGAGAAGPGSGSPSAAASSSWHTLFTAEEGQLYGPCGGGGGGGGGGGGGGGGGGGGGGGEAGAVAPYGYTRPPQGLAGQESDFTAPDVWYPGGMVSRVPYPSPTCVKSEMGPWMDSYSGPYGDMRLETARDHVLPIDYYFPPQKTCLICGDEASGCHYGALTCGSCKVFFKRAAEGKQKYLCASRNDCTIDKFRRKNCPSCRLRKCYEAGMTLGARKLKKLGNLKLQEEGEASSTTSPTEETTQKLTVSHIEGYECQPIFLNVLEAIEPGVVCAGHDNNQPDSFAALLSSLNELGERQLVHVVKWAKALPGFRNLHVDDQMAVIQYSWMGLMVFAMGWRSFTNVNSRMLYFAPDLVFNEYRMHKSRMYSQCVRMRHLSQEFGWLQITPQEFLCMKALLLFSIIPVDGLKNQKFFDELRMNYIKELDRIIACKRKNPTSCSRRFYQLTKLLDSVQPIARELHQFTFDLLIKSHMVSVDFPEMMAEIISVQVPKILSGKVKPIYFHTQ
Outline: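 Stable MMTV-luciferase reporter in MDA-kb2 cells; note the promoter carries GR as well as AR response elements. 16 h compound treatment, 37C, 0% CO2; ONE-Glo luminescence endpoint.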

[4] = qHTS assay to identify small molecule antagonists of the thyroid receptor (TR) signaling pathway (AID 743065); also: nearly all actives have a fitted effect of over 55% in size; also: potency is read from the fitted curve at half-maximal effect
Outline: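 Antagonism measured as loss of luciferase signal in GH3 cells stably carrying a TRE-luciferase reporter, co-treated with compound and T3 (1 nM final) for 23.5 h at 37 C. Viability was read in the same well by CellTiter-Fluor.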

[5] = tested on: thyroid hormone receptor (rat, GH3 cells); experiment: qHTS assay to identify small molecule agonists of the thyroid receptor (TR) signaling pathway (AID 743066; calls by dose curve)
[6] = qHTS assay to identify small molecule antagonists of the estrogen receptor alpha (ER-alpha) signaling pathway - cell viability counter screen (AID 743074; calls by dose curve; also: nearly all actives have a fitted effect of over 45% in size; also: potency is read from the fitted curve at half-maximal effect)
[7] = qHTS assay to identify small molecule antagonists of the estrogen receptor alpha (ER-alpha) signaling pathway using the BG1 cell line - cell viability counter screen (AID 743081);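 also: compound given together with 17beta-estradiol as the ER stimulus; nearly all actives have a fitted effect of over 45% in size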; also: potency is read from the fitted curve at half-maximal effect
Aromatase (Homo sapiens) = Aromatase (Homo sapiens) (UniProt P11511); experiment: qHTS assay to identify aromatase inhibitors (AID 743083); also: nearly all actives have a fitted effect of over 55% in size; also: potency is read from the fitted curve at half-maximal effect
Sequence of Aromatase (Homo sapiens) (P11511 whole entry, looked up): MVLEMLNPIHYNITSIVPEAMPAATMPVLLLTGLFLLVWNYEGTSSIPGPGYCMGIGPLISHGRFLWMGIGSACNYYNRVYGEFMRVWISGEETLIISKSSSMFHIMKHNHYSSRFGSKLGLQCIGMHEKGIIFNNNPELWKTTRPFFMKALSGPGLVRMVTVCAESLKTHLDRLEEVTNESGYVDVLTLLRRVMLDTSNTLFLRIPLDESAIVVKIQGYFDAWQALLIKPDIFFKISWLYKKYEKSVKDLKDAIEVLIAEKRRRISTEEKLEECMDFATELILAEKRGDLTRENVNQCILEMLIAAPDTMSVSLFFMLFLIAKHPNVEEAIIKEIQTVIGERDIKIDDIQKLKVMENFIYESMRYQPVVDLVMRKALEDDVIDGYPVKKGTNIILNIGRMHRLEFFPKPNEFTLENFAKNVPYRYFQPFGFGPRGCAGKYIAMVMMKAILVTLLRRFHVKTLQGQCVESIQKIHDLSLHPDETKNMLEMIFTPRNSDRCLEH

[8] = qHTS assay to identify aromatase inhibitors - cell viability counter screen (AID 743084);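 also: cells stimulated with testosterone during compound exposure; nearly all actives have a fitted effect of over 55% in size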; also: potency is read from the fitted curve at half-maximal effect
[9] = qHTS assay to identify small molecule antagonists of the androgen receptor (AR) signaling pathway - cell viability counter screen (AID 743033; also: nearly all actives have a fitted effect of over 45% in size; also: potency is read from the fitted curve at half-maximal effect)
[10] = qHTS assay to identify small molecule antagonists of the androgen receptor (AR) signaling pathway using the MDA cell line - cell viability counter screen (AID 743041; also: nearly all actives have a fitted effect of over 45% in size; also: potency is read from the fitted curve at half-maximal effect)
Outline: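 Using the breast carcinoma line MDA-kb2 AR-luc, test chemicals were co-incubated with R1881 for 16 h; CellTiter-Fluor reagent, added at 15.5 h, provided a fluorescence measure of live cells.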

[11] = molecular target: Estrogen receptor (Homo sapiens) (UniProt P03372); experiment: qHTS assay to identify small molecule antagonists of the estrogen receptor alpha (ER-alpha) signaling pathway (AID 743069; active = well fitted curve in the direction sought with a large enough effect in the signal ratio in the repeat runs, not every such curve was filed as active; inconclusive = weak or mixed curves, or effect the other way; inactive = no such curve, though single readings can be large or run the other way; the % refers to the signal ratio; also: potency is read from the fitted curve at half-maximal effect)
Sequence of Estrogen receptor (Homo sapiens) (P03372 whole entry, looked up): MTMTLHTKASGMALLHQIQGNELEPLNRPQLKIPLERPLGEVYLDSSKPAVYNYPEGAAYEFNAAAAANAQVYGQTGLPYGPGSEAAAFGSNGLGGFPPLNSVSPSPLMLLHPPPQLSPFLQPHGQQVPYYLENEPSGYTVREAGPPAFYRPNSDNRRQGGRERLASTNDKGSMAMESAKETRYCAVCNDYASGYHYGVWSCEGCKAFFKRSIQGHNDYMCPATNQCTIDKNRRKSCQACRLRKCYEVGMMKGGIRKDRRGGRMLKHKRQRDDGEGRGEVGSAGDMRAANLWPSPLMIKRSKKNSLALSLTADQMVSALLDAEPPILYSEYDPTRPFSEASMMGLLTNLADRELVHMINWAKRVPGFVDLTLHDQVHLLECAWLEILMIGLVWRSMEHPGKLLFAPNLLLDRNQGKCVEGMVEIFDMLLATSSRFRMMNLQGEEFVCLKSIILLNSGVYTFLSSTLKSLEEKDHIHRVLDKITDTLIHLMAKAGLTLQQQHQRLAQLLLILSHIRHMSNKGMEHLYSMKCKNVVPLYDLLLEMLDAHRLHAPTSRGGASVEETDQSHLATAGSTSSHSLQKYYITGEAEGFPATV
Outline: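 Fluorescence intensity from a beta-lactamase FRET substrate served as the read-out. Cells: HEK293 with stably integrated ER-alpha-UAS-bla reporter. Agonist 17beta-estradiol was co-added with compounds; incubation 18 hr at 37C, substrate 2 hr at room temperature.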

[12] = molecular target: Estrogen receptor (Homo sapiens) (UniProt P03372); experiment: qHTS assay to identify small molecule agonists of the estrogen receptor alpha (ER-alpha) signaling pathway (AID 743075; calls by dose curve; also: potency is read from the fitted curve at half-maximal effect)
[13] = molecular target: Estrogen receptor (Homo sapiens) (UniProt P03372); experiment: qHTS assay to identify small molecule agonists of the estrogen receptor alpha (ER-alpha) signaling pathway using the BG1 cell line (AID 743079); also: nearly all actives have a fitted effect of over 20% in size; also: potency is read from the fitted curve at half-maximal effect
[14] = qHTS assay to identify small molecule antagonists of the estrogen receptor alpha (ER-alpha) signaling pathway using the BG1 cell line (AID 743080; calls by dose curve;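 also: BG1 cells stimulated with 17beta-estradiol alongside compound; series mostly up to about 70 µM; nearly all actives have a fitted effect of over 25% in size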)
Outline: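 After 5 days in phenol-red-free 10% charcoal-stripped FBS medium, BG1-Luc-4E2 cells were seeded, left 24 h at 37 C, co-treated with compounds and 17beta-estradiol for 21.5 h, then assayed for viability and luciferase.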

[15] = qHTS assay to identify small molecule antagonists of the thyroid receptor (TR) signaling pathway - cell viability counter screen (AID 743064); also: nearly all actives have a fitted effect of over 50% in size; also: potency is read from the fitted curve at half-maximal effect
Outline: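 Same-well viability check: GH3.TRE-Luc cells stimulated with 1 nM T3 alongside test compound for 23.5 h, followed by CellTiter-Fluor fluorescence.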

[16] = qHTS assay for identifying genotoxic compounds that show differential cytotoxicity against isogenic chicken DT40 cell lines with known DNA damage response pathways - wild type cell line (AID 743012); also: potency is read from the fitted curve at half-maximal effect; nearly all actives have a fitted effect of over 60% in size
Outline: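 Viability by ATP luminescence (CellTiter-Glo, 30 min RT) after 40 h compound treatment at 37 C/5% CO2, using 300 parental DNA repair-proficient DT40 cells per well.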

[17] = qHTS assay for identifying genotoxic compounds that show differential cytotoxicity against isogenic chicken DT40 cell lines with known DNA damage response pathways - Rev3 mutant cell line (AID 743014)

| SMILES | Potency [1] | Potency [2] | Potency [3] | Potency [4] | outcome [5] | Potency [6] | Potency [7] | Potency (Aromatase (Homo sapiens)) | Potency [8] | Potency [9] | Potency [10] | Potency [11] | Potency [12] | Potency [13] | Potency [14] | Potency [15] | Potency [16] | Potency [17] |
| --- | --- | --- | --- | --- | --- | --- | --- | --- | --- | --- | --- | --- | --- | --- | --- | --- | --- | --- |
| CCC(C)c1cc([N+](=O)[O-])cc([N+](=O)[O-])c1OC(=O)C=C(C)C (stereo unspecified) | inactive | 19.3 µM (active) | inactive | 21.7 µM (active) | inactive | inactive | inactive | 48.6 µM (active) | 24.3 µM (active) | – | – | – | – | – | – | – | – | – |
| ClC1=C(Cl)[C@]2(Cl)[C@H]3[C@H]([C@H]4C=C[C@H]3C4)[C@@]1(Cl)C2(Cl)Cl | inactive | 61.1 µM (active) | – | 68.6 µM (active) | inactive | inactive | inactive | inactive | inactive | inactive | inactive | inactive | inactive | 27.3 µM (active) | inactive | – | – | – |
| Nc1ccc(Cc2ccc(N)c(Cl)c2)cc1Cl | 53.1 µM (active) | – | – | – | – | inactive | inactive | 29.6 µM (active) | – | – | inactive | 4.22 µM [inconclusive] (active) | inactive | – | – | 52.7 µM (active) | – | – |
| CC(C)[C@H](C(=O)O[C@H](C#N)c1cccc(Oc2ccccc2)c1)c1ccc(Cl)cc1 | inactive | 30.6 µM (active) | – | – | inactive | inactive | inactive | inactive | inactive | inactive | inactive | – | – | – | – | inactive | – | – |
| CC(C)CCCCCOC(=O)c1ccccc1C(=O)OCCCCCC(C)C | inactive | inactive | – | inactive | inactive | inactive | inactive | inactive | inactive | – | inactive | inactive | inactive | inactive | inactive | – | – | – |
| [Hg+2].[I-].[I-] | – | 0.77 µM (active) | – | 0.77 µM (active) | inactive | 43.6 µM (active) | 68.6 µM (active) | 8.63 µM (active) | 6.86 µM (active) | 21.9 µM (active) | 54.5 µM (active) | – | 54.9 µM [inconclusive] (active) | – | – | 1.54 µM (active) | 1.37 µM (active) | 1.22 µM (active) |
| Nc1ccc(Sc2ccc(N)cc2)cc1 | inactive | 62.9 µM (active) | – | inactive | inactive | – | – | – | – | inactive | – | inactive | 0.219 µM [inconclusive] (active) | – | inactive | inactive | – | – |
